{
  "source": "the supplement of paper PMC8975748",
  "note": "Structures can show the parent of a compound that is named as a salt.",
  "data": [
    {"test_system": "Saccharomyces cerevisiae BY4741 SeMeCo community", "assay": "z-score of subpopulation abundance vs DMSO median, subpopulation auxotrophic for HL; higher = larger share of this subpopulation than in DMSO controls", "settings": "10 µM; 24 h; SM minimal medium; subpopulation (auxotrophy): HL", "experimental": "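Fluorescent four-plasmid SeMeCo (self-establishing metabolically cooperating S. cerevisiae BY4741 community; plasmids pH-mRuby2, pL-mWasabi, pU-eCFP, pM-TagRFP657) was grown 24 h in minimal SM medium with each Selleck FDA-approved drug at 10 µM in 384-well plates. Cells were fixed and imaged by high-content confocal microscopy. For each auxotrophic subpopulation (and the prototroph), a z-score gives the deviation from the DMSO vehicle-control population median.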", "values": [
      {"smiles": "NCCc1c[nH]c2ccc(O)cc12", "note": "[Serotonin HCl]", "z-score of subpopulation abundance": -0.74},
      {"smiles": "CCCN1C[C@H](CSC)C[C@@H]2c3cccc4[nH]cc(c34)C[C@H]21", "note": "[Pergolide Mesylate]", "z-score of subpopulation abundance": -0.35},
      {"smiles": "C=CCN1C[C@H](C(=O)N(CCCN(C)C)C(=O)NCC)C[C@@H]2c3cccc4[nH]cc(c34)C[C@H]21", "note": "[Cabergoline]", "z-score of subpopulation abundance": -0.49},
      {"smiles": "CCN(C)C(=O)Oc1cccc([C@H](C)N(C)C)c1", "note": "[Rivastigmine Tartrate]", "z-score of subpopulation abundance": 0.04},
      {"smiles": "CN(C)[C@@H]1C(=O)C(C(N)=O)=C(O)[C@@]2(O)C(=O)C3=C(O)c4c(O)cccc4[C@@](C)(O)[C@H]3C[C@@H]12", "note": "[Tetracycline HCl]", "z-score of subpopulation abundance": 0.29},
      {"smiles": "Cc1cc(C(C#N)c2ccc(Cl)cc2)c(Cl)cc1NC(=O)c1cc(I)cc(I)c1O", "note": "(stereo not given) [Closantel]", "z-score of subpopulation abundance": 0.7},
      {"smiles": "CN1[C@@H]2CC[C@H]1C[C@@H](OC(=O)[C@H](CO)c1ccccc1)C2", "note": "[Hyoscyamine]", "z-score of subpopulation abundance": -0.72},
      {"smiles": "COc1cc2c(cc1OC)C1CC(=O)C(CC(C)C)CN1CC2", "note": "(stereo not given) [Tetrabenazine (Xenazine)]", "z-score of subpopulation abundance": 0.31},
      {"smiles": "CN(C)C(=O)Oc1cccc([N+](C)(C)C)c1", "note": "[Neostigmine Bromide]", "z-score of subpopulation abundance": -0.44},
      {"smiles": "CCN(CC)CCOC(=O)C(O)(c1ccccc1)c1ccccc1", "note": "[Benactyzine hydrochloride]", "z-score of subpopulation abundance": -0.47},
      {"smiles": "CN[C@@H]1[C@@H](O)[C@@H](O[C@@H]2[C@@H](O)[C@H](O[C@H]3O[C@H]([C@@H](C)O)[C@@H](O)[C@H](O)[C@H]3N)[C@@H](N)C[C@H]2N)OC[C@]1(C)O", "note": "[Geneticin (G418 Sulfate)]", "z-score of subpopulation abundance": -0.02},
      {"smiles": "CC1(C)SC2C(N)C(=O)N2C1C(=O)O", "note": "(stereo not given) [6-Aminopenicillanic acid]", "z-score of subpopulation abundance": -0.37},
      {"smiles": "CC(C)(O)C(Cl)(Cl)Cl", "note": "[Chlorobutanol]", "z-score of subpopulation abundance": -0.54},
      {"smiles": "C[N+]1(C)[C@@H]2C[C@@H](OC(=O)[C@H](CO)c3ccccc3)C[C@H]1[C@@H]1O[C@@H]12", "note": "[Methscopolamine]", "z-score of subpopulation abundance": -0.05},
      {"smiles": "C[C@@H]1CC[C@H]2[C@@H](C)C(=O)O[C@@H]3O[C@@]4(C)CC[C@@H]1[C@]32OO4", "note": "[Artemisinin]", "z-score of subpopulation abundance": -0.27},
      {"smiles": "NC(=O)CN1CCCC1=O", "note": "[Piracetam]", "z-score of subpopulation abundance": 0.98},
      {"smiles": "Cc1cc(O)ccc1Cl", "note": "[Chlorocresol]", "z-score of subpopulation abundance": -0.86},
      {"smiles": "NCC(O)c1ccc(O)cc1", "note": "(racemic) [(+,-)-Octopamine HCl]", "z-score of subpopulation abundance": -1.17},
      {"smiles": "CC(C)=CCOc1c2occc2cc2ccc(=O)oc12", "note": "[Imperatorin]", "z-score of subpopulation abundance": 0.34},
      {"smiles": "Cn1cc(C2=C(c3cn(C4CCN(Cc5ccccn5)CC4)c4ccccc34)C(=O)NC2=O)c2ccccc21", "z-score of subpopulation abundance": -1.11},
      {"smiles": "CN1[C@@H]2C[C@@H](OC(=O)[C@H](CO)c3ccccc3)C[C@H]1[C@@H]1O[C@@H]12", "note": "[Scopolamine HBr trihydrate]", "z-score of subpopulation abundance": -0.72},
      {"smiles": "CC(C)N(CCC(C(N)=O)(c1ccccc1)c1ccccn1)C(C)C", "note": "(stereo not given) [Disopyramide]", "z-score of subpopulation abundance": 2.14},
      {"smiles": "CCOC(=O)Nc1ccc(NCc2ccc(F)cc2)cc1N", "note": "[Retigabine]", "z-score of subpopulation abundance": 0.75},
      {"smiles": "CN(C)[C@@H]1C(=O)C(C(N)=O)=C(O)[C@@]2(O)C(=O)C3=C(O)c4c(O)ccc(Cl)c4[C@@](C)(O)[C@H]3C[C@@H]12", "note": "[Chlortetracycline HCl]", "z-score of subpopulation abundance": 0.38},
      {"smiles": "C[C@@H]1O[C@@H](O[C@H]2C[C@@H](O)[C@]3(CO)[C@H]4[C@H](O)C[C@]5(C)[C@@H](C6=CC(=O)OC6)CC[C@]5(O)[C@@H]4CC[C@]3(O)C2)[C@H](O)[C@H](O)[C@H]1O", "note": "[Ouabain]", "z-score of subpopulation abundance": -1.05},
      {"smiles": "CCN1CC2(OC(=O)c3ccccc3NC(C)=O)CCC(OC)C34C1C(CC23)C1(O)CC(OC)C2CC4C1(O)C2OC", "note": "(stereo not given) [Lappaconitine]", "z-score of subpopulation abundance": -0.26},
      {"smiles": "CN1[C@@H]2C[C@@H](OC(=O)[C@H](CO)c3ccccc3)C[C@H]1[C@@H]1O[C@@H]12", "note": "[Scopolamine HBr]", "z-score of subpopulation abundance": -0.91},
      {"smiles": "CN1c2ccccc2C(NCCCCCCC(=O)O)c2ccc(Cl)cc2S1(=O)=O", "note": "(stereo not given) [Tianeptine sodium]", "z-score of subpopulation abundance": -0.07},
      {"smiles": "Oc1cccc2cccnc12", "note": "[8-Hydroxyquinoline]", "z-score of subpopulation abundance": 0.63},
      {"smiles": "CN1C(=O)COc2c(C(=O)NC3CN4CCC3CC4)cc(Cl)cc21", "note": "(stereo not given) [Azasetron HCl]", "z-score of subpopulation abundance": 1.41},
      {"smiles": "O=C(O[C@H]1C[C@H]2CC[C@@H](C1)[N+]21CCCC1)C(O)(c1ccccc1)c1ccccc1", "note": "[Trospium chloride]", "z-score of subpopulation abundance": -0.4},
      {"smiles": "O=c1cccc2n1C[C@@H]1CNC[C@H]2C1", "note": "[Cytisine]", "z-score of subpopulation abundance": -0.4},
      {"smiles": "CN(C)C(=O)Oc1ccc[n+](C)c1", "note": "[Pyridostigmine Bromide]", "z-score of subpopulation abundance": 0.3},
      {"smiles": "CN(C)[C@@H]1C(=O)C(C(N)=O)=C(O)[C@@]2(O)C(=O)C3=C(O)c4c(O)cccc4[C@@](C)(O)[C@H]3[C@H](O)[C@@H]12", "note": "[Oxytetracycline Dihydrate]", "z-score of subpopulation abundance": 0.03},
      {"smiles": "C#C[C@]1(O)C=C[C@H]2[C@@H]3CCC4=CC(=O)CC[C@@H]4[C@H]3CC[C@@]21CC", "note": "[Gestodene]", "z-score of subpopulation abundance": 0.13},
      {"smiles": "CN[C@@H]1[C@@H](O)[C@@H](O[C@@H]2[C@@H](O)[C@H](O[C@H]3O[C@H](CN)CC[C@H]3N)[C@@H](N)C[C@H]2N)OC[C@]1(C)O.CN[C@@H]1[C@@H](O)[C@@H](O[C@@H]2[C@@H](O)[C@H](O[C@H]3O[C@H]([C@@H](C)N)CC[C@H]3N)[C@@H](N)C[C@H]2N)OC[C@]1(C)O.CN[C@@H]1[C@@H](O)[C@@H](O[C@@H]2[C@@H](O)[C@H](O[C@H]3O[C@H]([C@@H](C)NC)CC[C@H]3N)[C@@H](N)C[C@H]2N)OC[C@]1(C)O", "note": "[Gentamicin Sulfate]", "z-score of subpopulation abundance": -1.11},
      {"smiles": "CN1[C@@H]2CC[C@H]1C[C@@H](OC(=O)C(CO)c1ccccc1)C2", "note": "(stereo not given in full) [Atropine sulfate monohydrate]", "z-score of subpopulation abundance": -0.69},
      {"smiles": "COc1ccc(C(CN(C)C)C2(O)CCCCC2)cc1", "note": "(stereo not given) [Venlafaxine HCl]", "z-score of subpopulation abundance": 1.07},
      {"smiles": "COc1ccc(C(CN(C)C)C2(O)CCCCC2)cc1", "note": "(stereo not given) [Venlafaxine]", "z-score of subpopulation abundance": -1.14},
      {"smiles": "C=CC[C@]1(O)CC[C@H]2[C@@H]3CCC4=CC(=O)CCC4=C3C=C[C@@]21C", "note": "[Altrenogest]", "z-score of subpopulation abundance": 0.59}
    ]}
  ]
}
